Experimental data as given in PubChem BioAssay (NCI).
Where “and” joins values, the source holds several entries; their conditions need not be identical. Identical values can stand only once. This is part of a sample that, as a whole, favours compounds with a hit. Of some 83,000 tested, about 20% had one in any assay.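 Single-concentration screen, 48 h exposure, 96-well plates. Endpoint: percent growth. Below 10 = active.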 Calls of active or inactive are those of the source.

Tests used:
Test in all cases: NCI-60 one-dose screen, 48 h (100 = growth as untreated, 0 = no growth, -100 = all killed)
Details in all cases: 10 µM unless noted
DU-145 prostate = test system: DU-145 prostate
K-562 leukemia = test system: K-562 leukemia
MALME-3M melanoma = test system: MALME-3M melanoma
MDA-MB-231 breast = test system: MDA-MB-231 breast
RXF 393 renal = test system: RXF 393 renal
SF-268 CNS = test system: SF-268 CNS
SF-295 CNS = test system: SF-295 CNS
SF-539 CNS = test system: SF-539 CNS
UACC-257 melanoma = test system: UACC-257 melanoma
M14 melanoma = test system: M14 melanoma

CCN1CCN(CC(=O)Nc2nc3ccc(NCc4ccc(C)cc4)cc3s2)CC1
growth (DU-145 prostate): 84.3% (inactive) | growth (K-562 leukemia): -0.543% (active) | growth (MALME-3M melanoma): -41.5% (active) | growth (MDA-MB-231 breast): 59.1% (inactive) | growth (RXF 393 renal): 56.1% (inactive) | growth (SF-268 CNS): 73.5% (inactive) | growth (SF-295 CNS): 88.2% (inactive) | growth (SF-539 CNS): 22.2% (inactive) | growth (UACC-257 melanoma): 34% (inactive) | growth (M14 melanoma): -44% (active)

c1cc(NCCCCN2CCOCC2)c2ccc3c(ccc4c(NCCN5CCOCC5)ccnc43)c2n1
growth (DU-145 prostate): 80.8% (inactive) | growth (K-562 leukemia): 66.5% (inactive) | growth (MALME-3M melanoma): 99.9% (inactive) | growth (MDA-MB-231 breast): 71% (inactive) | growth (RXF 393 renal): 72.5% (inactive) | growth (SF-268 CNS): 101% (inactive) | growth (SF-295 CNS): 97.9% (inactive) | growth (SF-539 CNS): 82.3% (inactive) | growth (UACC-257 melanoma): 116% (inactive) | growth (M14 melanoma): 92.7% (inactive)

Nc1ccc(-c2nc3ccc4[nH]ncc4c3c3c2CCCC3)cc1F
growth (DU-145 prostate): 38.6% (inactive) | growth (K-562 leukemia): 30.2% (inactive) | growth (MALME-3M melanoma): 28.3% (inactive) | growth (MDA-MB-231 breast): 37.6% (inactive) | growth (RXF 393 renal): -13% (active) | growth (SF-268 CNS): 39.9% (inactive) | growth (SF-295 CNS): 37.8% (inactive) | growth (SF-539 CNS): 24.5% (inactive) | growth (UACC-257 melanoma): 26.6% (inactive) | growth (M14 melanoma): 24.9% (inactive)

OCc1cc(CN2CCCCC2)c(O)c2ncccc12
growth (DU-145 prostate): 49.5% (inactive) | growth (K-562 leukemia): 55.5% (inactive) | growth (MALME-3M melanoma): 62.8% (inactive) | growth (MDA-MB-231 breast): 49.5% (inactive) | growth (RXF 393 renal): 73.8% (inactive) | growth (SF-268 CNS): 48.2% (inactive) | growth (SF-295 CNS): 60.6% (inactive) | growth (SF-539 CNS): 54% (inactive) | growth (UACC-257 melanoma): 77.8% (inactive) | growth (M14 melanoma): 36.2% (inactive)

CC(=O)N1N=C(c2ccc(Nc3nc(Nc4ccc(F)cc4)nc(Nc4ccc(Cl)cc4)n3)cc2)CC1c1ccc(N(C)C)cc1 (stereo not drawn)
growth (DU-145 prostate): 5.71% (active) | growth (K-562 leukemia): 23.8% (inactive) | growth (MALME-3M melanoma): 62.7% (inactive) | growth (MDA-MB-231 breast): 51% (inactive) | growth (SF-268 CNS): 68.8% (inactive) | growth (SF-295 CNS): 1.56% (active) | growth (SF-539 CNS): 67.9% (inactive) | growth (UACC-257 melanoma): 46.8% (inactive) | growth (M14 melanoma): 41.4% (inactive)

O=C1/C(=C/c2ccccc2[N+](=O)[O-])Cc2ccccc21
growth (DU-145 prostate): 32.7% (inactive) and 41.5% (inactive) | growth (K-562 leukemia): 10.5% (inactive) and 6.16% (active) | growth (MALME-3M melanoma): 23.7% (inactive) and 60.2% (inactive) | growth (MDA-MB-231 breast): -9.95% (active) and 31.3% (inactive) | growth (RXF 393 renal): -4.67% (active) and -0.599% (active) | growth (SF-268 CNS): 66% (inactive) and 42.8% (inactive) | growth (SF-295 CNS): 23% (inactive) and 28.3% (inactive) | growth (SF-539 CNS): 24.2% (inactive) and 34.3% (inactive) | growth (UACC-257 melanoma): 64.4% (inactive) and 71.8% (inactive) | growth (M14 melanoma): 42.7% (inactive) and 57.8% (inactive)

COc1ccc(Oc2nc(Nc3ccc(N4CCOCC4)cc3)ncc2NC(=O)c2cccc(C(F)(F)F)c2)cc1
growth (DU-145 prostate): 91.9% (inactive) | growth (K-562 leukemia): 56% (inactive) | growth (MALME-3M melanoma): 97.5% (inactive) | growth (MDA-MB-231 breast): 69.1% (inactive) | growth (RXF 393 renal): 65.6% (inactive) | growth (SF-268 CNS): 89.5% (inactive) | growth (SF-295 CNS): 85.6% (inactive) | growth (SF-539 CNS): 77.3% (inactive) | growth (UACC-257 melanoma): 98.2% (inactive) | growth (M14 melanoma): 80.7% (inactive)

NC(N)=NC(N)=NCCCc1ccco1
growth (DU-145 prostate): 115% (inactive) | growth (K-562 leukemia): 96.8% (inactive) | growth (MALME-3M melanoma): 96.4% (inactive) | growth (MDA-MB-231 breast): 107% (inactive) | growth (RXF 393 renal): 114% (inactive) | growth (SF-268 CNS): 94.1% (inactive) | growth (SF-295 CNS): 93.9% (inactive) | growth (SF-539 CNS): 103% (inactive) | growth (UACC-257 melanoma): 99.8% (inactive) | growth (M14 melanoma): 111% (inactive)

Cc1ccccc1SSc1ccccc1C
growth (DU-145 prostate): 6.96% (active) | growth (K-562 leukemia): 99.1% (inactive) | growth (MALME-3M melanoma): 104% (inactive) | growth (MDA-MB-231 breast): 82.7% (inactive) | growth (RXF 393 renal): 73.8% (inactive) | growth (SF-268 CNS): 95.2% (inactive) | growth (SF-295 CNS): 80.3% (inactive) | growth (SF-539 CNS): 104% (inactive) | growth (UACC-257 melanoma): 105% (inactive) | growth (M14 melanoma): 85.2% (inactive)

[2H]C([2H])([2H])Oc1cccc(/C=C/C(=O)/C=C(/C=C/c2cccc(OC([2H])([2H])[2H])c2OC([2H])([2H])[2H])OB(F)F)c1OC([2H])([2H])[2H]
growth (DU-145 prostate): 88.3% (inactive) | growth (K-562 leukemia): 65.2% (inactive) | growth (MALME-3M melanoma): 75.9% (inactive) | growth (MDA-MB-231 breast): 88% (inactive) | growth (RXF 393 renal): 121% (inactive) | growth (SF-268 CNS): 98% (inactive) | growth (SF-295 CNS): 103% (inactive) | growth (SF-539 CNS): 92.2% (inactive) | growth (UACC-257 melanoma): 64.5% (inactive) | growth (M14 melanoma): 92.8% (inactive)

C=C1CC[C@@H]2[C@](C)(COC(C)=O)[C@H](OC(C)=O)CC[C@@]2(C)[C@@H]1CC(Nc1ccc(S(=O)(=O)Nc2nccs2)cc1)C1=CCOC1=O (stereo partly drawn)
growth (DU-145 prostate): 22.3% (inactive) | growth (K-562 leukemia): 3.4% (active) | growth (MALME-3M melanoma): 0.4% (active) | growth (MDA-MB-231 breast): 5.69% (active) | growth (RXF 393 renal): -50.6% (active) | growth (SF-268 CNS): 21.3% (inactive) | growth (SF-295 CNS): 73% (inactive) | growth (SF-539 CNS): -67.1% (active) | growth (UACC-257 melanoma): 22.4% (inactive) | growth (M14 melanoma): 8.12% (active)

N#Cc1c(N)nnn1Cc1cc(=O)oc2ccc(O)cc12
growth (DU-145 prostate): 108% (inactive) | growth (K-562 leukemia): 96.1% (inactive) | growth (MALME-3M melanoma): 108% (inactive) | growth (MDA-MB-231 breast): 112% (inactive) | growth (RXF 393 renal): 98.8% (inactive) | growth (SF-268 CNS): 103% (inactive) | growth (SF-295 CNS): 102% (inactive) | growth (SF-539 CNS): 104% (inactive) | growth (UACC-257 melanoma): 101% (inactive) | growth (M14 melanoma): 105% (inactive)

O=C1CCCCN1CCCCC#Cc1cccc(C#Cc2cccnc2)c1
growth (DU-145 prostate): 109% (inactive) | growth (K-562 leukemia): 26.9% (inactive) | growth (MALME-3M melanoma): 249% (inactive) | growth (MDA-MB-231 breast): 65.3% (inactive) | growth (SF-268 CNS): 83.2% (inactive) | growth (SF-295 CNS): 79.9% (inactive) | growth (SF-539 CNS): 91.8% (inactive) | growth (UACC-257 melanoma): 84.4% (inactive) | growth (M14 melanoma): 105% (inactive)

NNCCc1ccccc1
growth (DU-145 prostate): 122% (inactive) and 108% (inactive) | growth (K-562 leukemia): 91.5% (inactive) and 105% (inactive) | growth (MALME-3M melanoma): 82.1% (inactive) | growth (MDA-MB-231 breast): 93.4% (inactive) and 83.5% (inactive) | growth (RXF 393 renal): 122% (inactive) and 80.3% (inactive) | growth (SF-268 CNS): 108% (inactive) and 96.1% (inactive) | growth (SF-295 CNS): 106% (inactive) and 92% (inactive) | growth (SF-539 CNS): 96.9% (inactive) | growth (UACC-257 melanoma): 121% (inactive) | growth (M14 melanoma): 101% (inactive) and 96.1% (inactive)

COc1cc(CO)cc2cc3ccccc3nc12
growth (DU-145 prostate): 106% (inactive) | growth (K-562 leukemia): 90.7% (inactive) | growth (MALME-3M melanoma): 112% (inactive) | growth (MDA-MB-231 breast): 101% (inactive) | growth (RXF 393 renal): 115% (inactive) | growth (SF-268 CNS): 100% (inactive) | growth (SF-295 CNS): 102% (inactive) | growth (SF-539 CNS): 102% (inactive) | growth (UACC-257 melanoma): 105% (inactive) | growth (M14 melanoma): 105% (inactive)

NC1=CC(=O)c2cccnc2C1=O
growth (DU-145 prostate): -1.98% (active) | growth (K-562 leukemia): -48.4% (active) | growth (MALME-3M melanoma): -81.4% (active) | growth (MDA-MB-231 breast): -13.5% (active) | growth (RXF 393 renal): 15.8% (inactive) | growth (SF-268 CNS): -0.409% (active) | growth (SF-295 CNS): 22.4% (inactive) | growth (SF-539 CNS): -89.2% (active) | growth (UACC-257 melanoma): -48.4% (active) | growth (M14 melanoma): -88.6% (active)

O=C1N=c2ccccc2=C1c1sc(=S)n(C2CC(=O)N(c3ccc(Cl)cc3)C2=O)c1O (stereo not drawn)
growth (DU-145 prostate): 106% (inactive) | growth (K-562 leukemia): 94.4% (inactive) | growth (MALME-3M melanoma): 102% (inactive) | growth (MDA-MB-231 breast): 101% (inactive) | growth (RXF 393 renal): 116% (inactive) | growth (SF-268 CNS): 102% (inactive) | growth (SF-295 CNS): 104% (inactive) | growth (SF-539 CNS): 101% (inactive) | growth (UACC-257 melanoma): 105% (inactive) | growth (M14 melanoma): 98.7% (inactive)
